{"source": "paper PMC7819943", "about": "“Rice protein-binding microarrays: a tool to detect cis-acting elements near promoter regions in rice”", "note": "Whole data set: some 68,000 sequences, median “fluorescence intensity (a.u.)” near 9,100, cut for the highest 2% near 16,000. The sample holds the highest values, similar sequences and a random draw of the others, so the mix is not that of the screen.", "data": [{"target": "OsWRKY34 (Oryza sativa, UniProt Q0JBA9 1-250)", "sequence (Q0JBA9 entry or part of it)": "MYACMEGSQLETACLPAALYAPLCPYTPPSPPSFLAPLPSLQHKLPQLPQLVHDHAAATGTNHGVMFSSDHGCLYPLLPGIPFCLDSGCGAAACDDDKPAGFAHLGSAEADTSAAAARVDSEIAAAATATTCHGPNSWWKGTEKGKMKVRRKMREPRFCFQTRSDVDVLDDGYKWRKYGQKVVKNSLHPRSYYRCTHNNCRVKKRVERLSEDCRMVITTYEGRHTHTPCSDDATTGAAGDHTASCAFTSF", "experiment": "protein-binding microarray (RPBM); PBS, 2% BSA, 51.3 ng/ul salmon testes DNA, 50 uM zinc acetate, 200 nM TF, 25 C, 1 h; high values mean tight binding", "details": "protein: recombinant; tags: N-terminal polyhistidine and DsRed monomer fusion (pET32a); label: CyDye5-dUTP incorporated in the synthesized complementary strand; 3' TTTTT single-stranded linker to array surface; dsDNA, one strand shown", "how_it_was_run": "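The binding signal is fluorescence intensity per array feature (arbitrary units). Readings came from an Axon 4000B scanner after a washed, 2% BSA-blocked, double-stranded custom Agilent array had been incubated for 1 h at 25 °C with 200 nM protein and 50 µM zinc acetate. The protein was a Ni–NTA-purified transcription factor fused N-terminally to polyhistidine and DsRed, expressed in E. coli BL21-CodonPlus.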", "values": [{"sequence": "GTGGTTGGTTGGTGCGGTTGCGGCGGGTGATCGAACGATGCGGAGTCACCTAGTGCAG", "binding signal": "12100 fluorescence intensity (a.u.)"}, {"sequence": "TTACACATTTCTTTTTCATCACTGCTGATATGTTATCCTTCGGAGTCACCTAGTGCAG", "binding signal": "9940 fluorescence intensity (a.u.)"}, {"sequence": "CTAATACGTGGGTCTCACTATTGTCTTCTTGTTTGACTGACGGAGTCACCTAGTGCAG", "binding signal": "10700 fluorescence intensity (a.u.)"}, {"sequence": "TGTATAGTTTAGGGGTGAAGATTTCTGGTTTTGTGGTTAACGGAGTCACCTAGTGCAG", "binding signal": "11500 fluorescence intensity (a.u.)"}, {"sequence": "GCGTGTTTTTCTACCCGATCGACCTTCTGATTTTGGCTATCGGAGTCACCTAGTGCAG", "binding signal": "11100 fluorescence intensity (a.u.)"}, {"sequence": "ATCTCTCTCATATTCCTTCGATCTGCAGCTTGTACGTTGGCGGAGTCACCTAGTGCAG", "binding signal": "14500 fluorescence intensity (a.u.)"}, {"sequence": "TGTGCCTGCCGACTCGCCCACGCAACTCCGACTCTTTCCTCGGAGTCACCTAGTGCAG", "binding signal": "13500 fluorescence intensity (a.u.)"}, {"sequence": "GGCTATCGGTGGGTGGGTGGGGTGTACTACTCCCCTATAACGGAGTCACCTAGTGCAG", "binding signal": "22200 fluorescence intensity (a.u.)"}, {"sequence": "CATCAGTTGGCGATTCCCGCTGTATCCTAGAATCTGCTGACGGAGTCACCTAGTGCAG", "binding signal": "65000 fluorescence intensity (a.u.)"}, {"sequence": "CCTGATCGGATTTGGTTGGCTGGTGCTCTAGATGATGTACCGGAGTCACCTAGTGCAG", "binding signal": "8170 fluorescence intensity (a.u.)"}, {"sequence": "GTGTCCTTTTCTTTTTTTTCTTCTTTTCTTTTTCTTTTTCCGGAGTCACCTAGTGCAG", "binding signal": "9510 fluorescence intensity (a.u.)"}, {"sequence": "CCTTTTGTCAGTCTAGCCAAAGATCTAGGATCTTCAACACCGGAGTCACCTAGTGCAG", "binding signal": "8100 fluorescence intensity (a.u.)"}, {"sequence": "GTGCTCGGCTCCTCTCTCAGTAGCTTGTATGTGTCAGTTGCGGAGTCACCTAGTGCAG", "binding signal": "10500 fluorescence intensity (a.u.)"}, {"sequence": "ACTTCCAAGTCTTCGACCGCGACACTCCTTACCCGCACGCCGGAGTCACCTAGTGCAG", "binding signal": "8570 fluorescence intensity (a.u.)"}, {"sequence": "CATGTCCAACGTTTGACCATTTGCCTTATTTAAAATTTTTCGGAGTCACCTAGTGCAG", "binding signal": "9250 fluorescence intensity (a.u.)"}, {"sequence": "TTTTTCACGGGGATGGGTCGGGGATTGTTGACTGATAAAGCGGAGTCACCTAGTGCAG", "binding signal": "21700 fluorescence intensity (a.u.)"}, {"sequence": "CACTCCTGCTGCCGTCCAGTTGCAATTGCGTTTTCTCCTTCGGAGTCACCTAGTGCAG", "binding signal": "16700 fluorescence intensity (a.u.)"}, {"sequence": "GGTGTTGGGTGTTTGTTCGTTGGTTCCGCTGCTGCTGTTGCGGAGTCACCTAGTGCAG", "binding signal": "8180 fluorescence intensity (a.u.)"}, {"sequence": "AAAATTTTATTTTTCATGTGTGGCTTATTGTCCTTTTTTGCGGAGTCACCTAGTGCAG", "binding signal": "9470 fluorescence intensity (a.u.)"}, {"sequence": "ACTTTGATTGGGCTGGGTTCATATGAGATTAGGGGAAAAACGGAGTCACCTAGTGCAG", "binding signal": "13500 fluorescence intensity (a.u.)"}, {"sequence": "AGGCAGGGTGGGTGGGTGGTGGGCTTGCTCGCTCCGCGTCCGGAGTCACCTAGTGCAG", "binding signal": "19700 fluorescence intensity (a.u.)"}, {"sequence": "GGAGGGGCGGGGTGGCGCGGCGAGGCCGGCGACAAGGCCGCGGAGTCACCTAGTGCAG", "binding signal": "9130 fluorescence intensity (a.u.)"}, {"sequence": "CCCATTCTTTCACTTTTGACCTTTTTTTATCATTTTGTTTCGGAGTCACCTAGTGCAG", "binding signal": "9510 fluorescence intensity (a.u.)"}, {"sequence": "GGTGTCTTGATTGATATGATTTAAATTATTCTTGGTCTTGCGGAGTCACCTAGTGCAG", "binding signal": "9570 fluorescence intensity (a.u.)"}, {"sequence": "GGCGGCGGCGGCGGGGCGGCGTGGCGCCGAGGGAGGGGAACGGAGTCACCTAGTGCAG", "binding signal": "12500 fluorescence intensity (a.u.)"}, {"sequence": "ACATGGGAATTTTGGTGGGATGGGGATGGGGATGGGGAATCGGAGTCACCTAGTGCAG", "binding signal": "34000 fluorescence intensity (a.u.)"}, {"sequence": "TTCCTTTTTTCCCGCCCGTTCCTTTTTTGTTTGTTATGTTCGGAGTCACCTAGTGCAG", "binding signal": "15700 fluorescence intensity (a.u.)"}, {"sequence": "CACATCAAATTTATTTTCTCCCAAAATGAGGCGCGCAACACGGAGTCACCTAGTGCAG", "binding signal": "8670 fluorescence intensity (a.u.)"}, {"sequence": "TCCCACGATTTCCTTTCCTGCTTTTCTCATCCCTTTTGTTCGGAGTCACCTAGTGCAG", "binding signal": "16500 fluorescence intensity (a.u.)"}, {"sequence": "TCCGGTTCGTTATTTTTATTTTTCTCAGGGAAAAAAAATCCGGAGTCACCTAGTGCAG", "binding signal": "8060 fluorescence intensity (a.u.)"}, {"sequence": "TTTTCGTCTATTTTATTACTGTTGCTTGCCTACAATTCTCCGGAGTCACCTAGTGCAG", "binding signal": "13500 fluorescence intensity (a.u.)"}, {"sequence": "CTTCGCTTTCGTCACGTTCTTGATTTGGGCGGGCGCGGAGCGGAGTCACCTAGTGCAG", "binding signal": "8980 fluorescence intensity (a.u.)"}, {"sequence": "ACAGTTTTCTCCATCTTGGCCATTCGTGTGCTATATCCATCGGAGTCACCTAGTGCAG", "binding signal": "16500 fluorescence intensity (a.u.)"}, {"sequence": "TATTTACTTTATTTCCTCCATTTATGTCGTTTTAGTTTTGCGGAGTCACCTAGTGCAG", "binding signal": "9590 fluorescence intensity (a.u.)"}, {"sequence": "TCGTGCGTGCGTGTTTAATTGTCAACCCATACACAACTTGCGGAGTCACCTAGTGCAG", "binding signal": "8510 fluorescence intensity (a.u.)"}, {"sequence": "TTGTTTCCTATACTTCCTACCAAATGTTCTGATTTTACTGCGGAGTCACCTAGTGCAG", "binding signal": "9520 fluorescence intensity (a.u.)"}, {"sequence": "CATATGTTTGACCATTCGTCTTATTCAAAAATTTTATTCACGGAGTCACCTAGTGCAG", "binding signal": "9660 fluorescence intensity (a.u.)"}, {"sequence": "AGCAGAGATTTTTACCACGTGTCTCAACAAATAGCCACATCGGAGTCACCTAGTGCAG", "binding signal": "8050 fluorescence intensity (a.u.)"}, {"sequence": "AATTGTAAAGTTGACTTTAATGTTTTTTTTATTGTGGTTTCGGAGTCACCTAGTGCAG", "binding signal": "8740 fluorescence intensity (a.u.)"}, {"sequence": "TTTTAAAACTGCTGGGATTTTGCTTTCTGTTTCTTCAATGCGGAGTCACCTAGTGCAG", "binding signal": "10900 fluorescence intensity (a.u.)"}, {"sequence": "GGAGGAGCGGTGCGTGGGGTCAGCGGCCGGCGGGAGGGCACGGAGTCACCTAGTGCAG", "binding signal": "9670 fluorescence intensity (a.u.)"}, {"sequence": "ATTATTGTTGTACAGTTCTTGCCTACAGTTCGGTTTTTCTCGGAGTCACCTAGTGCAG", "binding signal": "19700 fluorescence intensity (a.u.)"}, {"sequence": "ACGTGTCGTTGACTTTTTATCACACGTTTAGCCATTCGTCCGGAGTCACCTAGTGCAG", "binding signal": "30200 fluorescence intensity (a.u.)"}, {"sequence": "GTCGTGGGCGGGAGGTGGTGGTGGTGGTGCTGCTGCATTGCGGAGTCACCTAGTGCAG", "binding signal": "11600 fluorescence intensity (a.u.)"}, {"sequence": "TGTTTTCTGTTCTTTGTTGACTTTAAGTCGCTAAATTTTGCGGAGTCACCTAGTGCAG", "binding signal": "11500 fluorescence intensity (a.u.)"}, {"sequence": "TCCCTCTCTCTCTCTCTCTTCGTTTCCGCGCGCGCGCGCGCGGAGTCACCTAGTGCAG", "binding signal": "9340 fluorescence intensity (a.u.)"}, {"sequence": "TTTCGGTTTTGCTACTTCACATGCGCATATTTTTGGAGGGCGGAGTCACCTAGTGCAG", "binding signal": "9330 fluorescence intensity (a.u.)"}, {"sequence": "ACCACTTAATCTTTATCTTTGTTAGATTCATTACTACTATCGGAGTCACCTAGTGCAG", "binding signal": "8310 fluorescence intensity (a.u.)"}]}]}
